40 compounds from PubChem BioAssay can be followed below.

SMILES strings stand for the structures. A number with no mark means an inactive call. The rule behind the calls is not given here.

The target in the test is Pantothenate synthetase (Mycobacterium tuberculosis (strain ATCC 25618 / H37Rv)) (UniProt P9WIL5). The test is described as follows: Coupled enzyme confirmation of inhibitors against recombinant Mtb PanC (AID 375).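 Note: 0% = full reaction with vehicle and 100% = no enzyme background.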 The following applies: coupled enzyme assay; at 10 µM, hits give high values.
Chain of Pantothenate synthetase (Mycobacterium tuberculosis (strain ATCC 25618 / H37Rv)) (P9WIL5 whole entry, looked up): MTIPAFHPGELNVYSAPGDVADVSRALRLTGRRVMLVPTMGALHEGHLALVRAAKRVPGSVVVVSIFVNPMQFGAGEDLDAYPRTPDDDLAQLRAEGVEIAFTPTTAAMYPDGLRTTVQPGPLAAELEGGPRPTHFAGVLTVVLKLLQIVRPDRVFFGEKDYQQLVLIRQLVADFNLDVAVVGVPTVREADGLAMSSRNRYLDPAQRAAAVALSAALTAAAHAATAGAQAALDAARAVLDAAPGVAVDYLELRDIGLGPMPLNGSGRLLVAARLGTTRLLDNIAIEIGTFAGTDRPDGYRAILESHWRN
The term inhibition denotes the drop in the measured response relative to a control, in per cent. Regarding `CCC(C)NC(=O)CS(=O)(=O)Cc1nc(-c2cccc(OC)c2)oc1C` (stereo not given), the inhibition is 0%.

Regarding `CCOc1ccc(N(CC(=O)NCc2ccco2)S(=O)(=O)c2ccc(OC)c(OC)c2)cc1`, the inhibition was 0%.

Turning to `CCN(CCNC(=O)C1CCN(S(C)(=O)=O)CC1)c1ccccc1`, the inhibition was 6%.

Regarding `Cc1ccc(OCC(=O)NCCN2CCCC2)cc1`, the inhibition was 0%.

Regarding `CCOC(=O)c1ccc(NC(=O)NC(C)C2CCCO2)cc1` (stereo not given), the inhibition was 0%.

`O=C(CCCn1c(=S)[nH]c2ccccc2c1=O)N1CCCCC1`: the inhibition was 0%.

Consider `CC(C)CN1C(=O)c2ccc(C(=O)Nc3nccs3)cc2C1=O`, for which the inhibition was 0%.

Take `Cc1ccc(S(=O)(=O)NC(=O)c2cc(C)n(CCCn3ccnc3)c2C)cc1`: the inhibition was 2%.

On to `Cc1ccc(N2CC(C(=O)N3CCN(C(=O)c4ccco4)CC3)CC2=O)cc1` (stereo not given), for which the inhibition is 0%.

As for `CCC(=O)c1ccc(OCCN2CCOCC2)cc1`, the inhibition was 4%.

Take `Cn1c(SCc2cccc3ccccc23)nnc1-c1ccco1`: the inhibition is 0%.

Turning to `CC(C)(C)C(=O)NC1CCN(C(=O)N2CCCC2)CC1`, the inhibition is 6%.

On to `CCOC(=O)N1CCN(C(=O)COc2ccc(S(=O)(=O)NC(C)C)cc2)CC1`, for which the inhibition was 0%.

`Cc1cc(NCCN2CCCCC2)n2c(nc3ccccc32)c1C#N`: the inhibition was 14%.

For the compound `CCOC(=O)C1CCCN(CC(=O)NC2CC2)C1` (stereo not given), the inhibition is 6%.

On to `CN1CCN(c2ncnc3c2cnn3-c2ccc(Cl)cc2)CC1`, for which the inhibition is 1%.

As to `N#Cc1c(N)oc(-c2cccs2)c1-c1cccs1`, the inhibition is 1%.

Regarding `CCC(C)NCC(O)COCc1ccc(Cl)cc1` (stereo not given), the inhibition was 4%.

Consider `COc1cc(Cn2c(-c3nonc3N)nc3ccccc32)ccc1C`, for which the inhibition is 0%.

For the compound `O=C(CSc1nc2c(c(=O)n1-c1ccc(F)cc1)SCC2)NCC1CCCO1` (stereo not given), the inhibition is 6%.

Regarding `Cc1cccc(C)c1NC(=O)COC(=O)c1nonc1N`, the inhibition was 0%.

`CN(C(=O)CSc1nc2c(c(=O)[nH]1)CCCC2)C1CCCCC1`: the inhibition is 0%.

For the compound `O=S(=O)(Cc1ccccc1)N1CCN(Cc2ccccc2)CC1`, the inhibition was 5%.

`CC1Cn2c(nnc2-c2ccc(F)cc2)S1` (stereo not given): the inhibition is 6%.

Regarding `CN(C(=O)c1ccccc1Cl)c1ccccc1`, the inhibition is 2%.

As for `O=C(CSc1nc2[nH]ncc2c(=O)n1-c1ccccc1Br)NCc1ccco1`, the inhibition was 1%.

As to `CCCn1c(SCC(=O)NCc2ccco2)nc2c1c(=O)n(C)c(=O)n2C`, the inhibition was 11%.

Regarding `COCCNC(=O)CN(C)S(=O)(=O)c1ccc(Br)cc1`, the inhibition was 0%.

Turning to `O=C(O)CCCC(=O)Nc1nc(-c2ccc(F)cc2)cs1`, the inhibition is 0%.

As for `C=CCSc1n[nH]c(-c2ccc(OC)cc2)n1`, the inhibition was 0%.

On to `CN(C)CC(=O)N1c2ccccc2CCc2ccc(NC(=O)c3ccc(N)cc3)cc21`, for which the inhibition was 0%.

On to `CCn1ncc(C2=NOC(C(=O)NCc3ccccc3)C2)c1C` (stereo not given), for which the inhibition was 6%.

As for `COc1ccc(C)cc1NC(=O)CNC(=O)Cn1ccc2ccccc2c1=O`, the inhibition is 5%.

Take `C=CCn1c(Br)nc2c1c(=O)[nH]c(=O)n2C`: the inhibition is 0%.

Take `COc1ccc(NC(=O)C2Cc3ccccc3C(=O)O2)cc1` (stereo not given): the inhibition was 0%.

Turning to `COc1ccccc1NC(=O)N(C1CCCC1)C1CCN(C(C)=O)CC1`, the inhibition is 1%.

With `CCOC(=O)C1=C(c2ccccc2)N2CCS(=O)(=O)N=C2S1`, the inhibition is 0%.

For `C=CCN(CC=C)C(=O)c1ccncc1`, the inhibition was 0%.

For `O=C(CCS(=O)(=O)c1cccc2nonc12)Nc1cccc2c1CCCC2`, the inhibition is 1%.

Turning to `Cc1nc2sc(C(c3cccc(F)c3)N3CCOCC3)c(O)n2n1` (stereo not given), the inhibition is 0%.
